Only some compounds are listed: those with a hit (about 12% of all), similar ones and a draw of the others.
G9a inh: blocks human histone lysine methyltransferase G9a; 350,000 compounds, 8.8% hits; G9a H3K9 monomethylation, AlphaScreen, 2 h; Q96KQ7; Potency, µM (highest dose often 102 µM), usual class: inhibitors; further: nearly all actives have a fitted effect of over 75% in size
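Readings reflect AlphaScreen signal from monomethyl-H3K9 antibody detection. HMT at 20 nM; substrate b-H3K9 500 nM; cofactor SAM 20 uM; 2 h RT reaction; compounds tested as titrations in qHTS with 15 min preincubation.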
PLK1 PBD inh: inhibitors of human PLK1 polo-box domain binding. AID 720504. Potency, µM, hits mostly inhibitors. 360,000 compounds, 2.8% hits. Plk1 PBD binding of FITC phosphopeptide, fluorescence polarization; further: series mostly up to about 57 µM; nearly all actives have a fitted effect of over 65% in size
HP1b binding inh: inhibitors of HP1-beta chromodomain binding to methylated histone tails | P83916 | AlphaScreen HP1-beta / biotin-H3K9me3 peptide binding | Potency, µM (top dose mostly 114 µM), hits mostly inhibitors | 390,000 compounds, 0.56% hits; further: nearly all actives have a fitted effect of over 70% in size
Target sequence (P83916 whole entry, looked up): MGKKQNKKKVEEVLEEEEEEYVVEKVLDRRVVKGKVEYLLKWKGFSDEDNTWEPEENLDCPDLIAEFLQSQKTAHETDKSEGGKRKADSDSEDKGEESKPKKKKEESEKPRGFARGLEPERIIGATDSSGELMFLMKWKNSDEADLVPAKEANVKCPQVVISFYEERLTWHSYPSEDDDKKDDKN
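AlphaScreen: HP1-beta (50 nM) preformed 30 min with biotin-H3(1-18)K9me3 peptide (50 nM) in PBS pH 7.4, 0.01% Tween-20. Compound added for 30 min at RT, then streptavidin donor/nickel chelate acceptor beads (10 ug/mL) for 30 min.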
PI5P4Ka inh: blocks human PI5P4K alpha kinase activity; P48426; max response, %; AID 652105; PI5P4Kalpha enzyme, ADP-Glo luminescence, 60 min; hits give low values; 330,000 compounds, 1.2% hits; active means max response of -50% or lower; inconclusive means between -30% and -50%; inactive means -30% or higher; further: value at the top dose of about 77 µM
Target sequence (P48426 whole entry, looked up): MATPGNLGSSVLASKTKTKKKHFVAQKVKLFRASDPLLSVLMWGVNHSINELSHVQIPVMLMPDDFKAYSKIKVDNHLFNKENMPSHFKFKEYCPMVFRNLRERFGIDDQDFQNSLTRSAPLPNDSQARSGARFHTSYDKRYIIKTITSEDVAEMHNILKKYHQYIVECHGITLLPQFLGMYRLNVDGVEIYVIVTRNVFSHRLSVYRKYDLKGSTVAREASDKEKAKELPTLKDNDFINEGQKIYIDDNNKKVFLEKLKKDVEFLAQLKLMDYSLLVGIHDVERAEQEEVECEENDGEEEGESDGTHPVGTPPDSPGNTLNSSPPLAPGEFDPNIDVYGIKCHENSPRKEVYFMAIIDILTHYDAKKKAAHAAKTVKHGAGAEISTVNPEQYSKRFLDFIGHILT
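Reactions run in 0.038 M HEPES pH 7.4, 0.28 mM EGTA, 0.1% CHAPS and 5% DMSO, with PI5P4Kalpha, substrate, compound and 5 microM ATP final, one hour at room temperature. Readout is ADP-Glo luminescence.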
BAZ2B inh: blocks human BAZ2B; Q9UIF8; AlphaScreen BAZ2B-H3K14Ac peptide displacement; Potency, µM (series often up to 114 µM), hits mostly inhibitors; 360,000 compounds, 4.4% hits; further: nearly all actives have a fitted effect of over 60% in size
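In this displacement format the biotinylated H3(5-23) peptide acetylated at Lys14 serves as ligand at 50 nM, with BAZ2B at 50 nM in PBS pH 7.4 containing 0.01% Tween-20. Donor and acceptor beads are 10 ug/mL final.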
JMJD2A Tudor: inhibitors of human JMJD2A Tudor domain | AID 504339 | Potency, µM (series often up to 114 µM), most hits filed as inhibitors | AlphaScreen JMJD2A-Tudor / H3K4me3 peptide binding | 390,000 compounds, 4.4% hits; further: nearly all actives have a fitted effect of over 50% in size
Numbers stand for hits; . = inactive; ? = inconclusive; / = no result shown; [ ] = remark or other dose. Unless noted, the call rests on the fitted dose curve; in most records, active means well fitted curve in the direction sought with a large enough effect; inconclusive means small, poorly fitted or top-dose-only effect, or another doubt; inactive means no such curve, though single readings can be large; an effect the other way counts as inactive or inconclusive.

SMILES	G9a inh	PLK1 PBD inh	HP1b binding inh	PI5P4Ka inh	BAZ2B inh	JMJD2A Tudor
Cc1ccc(O)c(NC(=O)c2cccc(S(=O)(=O)N3CCCCC3)c2)c1	.	.	.	.	.	.
COc1ccc(/C=N/n2c(-c3n[nH]c4c3CCC4)n[nH]c2=S)cc1	1.6µM	.	.	.	.	10µM
O=C(CCC(=O)c1cccs1)OCc1nnc(-c2ccccc2)o1	.[12.7 µM]	27µM	?	.	.	50µM
CN1CCC(=NNC(=O)C(=O)Nc2cccc(Br)c2)CC1	.	12µM	.	.	.	22µM
CCCc1c(C)nc2ccccc2c1SCCC#N	.	21µM	.	.	.	.
Cc1ccccc1C(=O)Nc1ccnn1C1CCN(CC2CC=CCC2)CC1 (stereo not drawn)	/	.	.	.	.	.
CCCCCOP(=O)(OCCCCC)C1(NS(=O)(=O)c2ccccc2)C=CC(=O)c2ccccc21 (stereo not drawn)	8.91µM	.	?	.	.	.
NC(=O)c1ccsc1NC(=O)COc1ccccc1	.	15µM	?	/	.	50.1µM
Cc1ccc(NC(=O)c2ncn[nH]2)cc1	.	.	.	.	50.1µM	.
COc1ccc(-c2nc(CSCC(=O)N3CCN(c4ccccc4F)CC3)c(C)o2)cc1	.	/	.	/	.	.
C[N+]1(CC(=O)OCCCc2ccccc2)CCOCC1	71µM	.	.	.	45µM	50µM
O=C1N/C(=N/NC(=O)c2cccc3ccccc23)S/C1=C\c1ccccc1OCc1ccccc1	.[12.7 µM]	27µM	.	-55	.	.
CCOc1ccc(C(O)(c2ccccc2)C(CN2CCCC2)c2ccccc2)cc1 (stereo not drawn)	.	6µM	.	.	.	14µM
CN(C)CCNc1ncnc2c1sc1nc(N3CCCC3)c3c(c12)CC(C)(C)OC3	?	.	.	.	?	?
CSc1ccc(Cn2c(C)c(C(=O)NCCC#N)sc2=O)cc1	/	.	/	.	/	/
CC(=O)c1cccc(S(=O)(=O)N2CCCC(c3nc(-c4ccc(C)o4)no3)C2)c1 (stereo not drawn)	3.98µM	.	.	/	.	.
COc1cccc(CNC(=O)CSc2c3c(nc4ccc(Cl)cc24)CCCC3)c1OC	.	/	.	/	/	.
CC(C)c1ccc2occ(CC(=O)Nc3ccccc3Cl)c2c1	.	/	.	/	.	.
N#CCSc1nnc(-c2ccc(S(=O)(=O)N3CCOCC3)cc2)n1CC1CCCO1 (stereo not drawn)	.	.	.	.	.	89µM
O=C(Nc1ccc2c(c1)OCO2)Nc1ccccc1F	.	.	.	.	.	.
COc1ccc(C(=O)NCc2ccccc2)cc1Br	.	.	.	.	.	.
O=[N+]([O-])c1cccc(CSc2nnc3ccccn23)c1	.	.	.	.	.	.
COc1ccc(N2CCN(C(=O)C(C)(C)Oc3ccc(Cl)cc3)CC2)cc1	7.94µM	.	?	.	39.8µM	50.1µM
CCOc1ccccc1/C=C\c1nc(O)c([N+](=O)[O-])c(=O)[nH]1	.	.	.	?	.	.
CN1CCN(C2CN(CCc3ccccc3)S(=O)(=O)C2)CC1 (stereo not drawn)	/	.	/	.	/	/
SMILES	G9a inh	PLK1 PBD inh	HP1b binding inh	PI5P4Ka inh	BAZ2B inh	JMJD2A Tudor
CC1CCN(C(=O)CN2CCSc3ccccc32)CC1	.[12.7 µM]	/	.	/	.	.
Cc1ccc2cc3cc(C(=O)NCCCN4CCCCCC4)oc3nc2c1	45µM	.	.	.	.	.
O=C1CN(c2ccccc2)C(=S)N1C(=O)c1ccc(Br)cc1	/	24µM	.	.	.	.
Fc1ccc(-c2noc3ncnc(NCCCN4CCN(c5ccccc5)CC4)c23)cc1	?	/	.	/	.	?
COc1ccc(NC(=O)c2nc[nH]c2C(=O)N(C)CCO)cc1	/	.	/	.	/	/
CCOC(=O)C(NC(C)=O)(Nc1ccc(S(=O)(=O)Nc2ncccn2)cc1)C(F)(F)F (stereo not drawn)	.	29.9µM	.	.	.	?
COc1ccc(-n2ccnc(NCc3ccc(Cl)cc3)c2=O)cc1	.	/	.	/	.	.
S=c1[nH]nc(-c2cc(-c3ccccc3)n[nH]2)n1/N=C/c1cccc(Cl)c1	10µM	?	?	.	50µM	40µM
O=[N+]([O-])c1ccccc1/C=N/n1c(-c2ccccc2)n[nH]c1=S	/	?	.	.	?	8.9µM
COc1cc(C(=S)N2CCOCC2)cc(Br)c1OS(=O)(=O)c1ccccc1	/	.	.	.	.	?
NS(=O)(=O)c1ccc(N=C2C(=O)Nc3ccccc32)cc1	/	.	.	.	.	.
COc1ccc(-n2nc3ccc(NC(=O)c4ccc(-c5cc(Cl)ccc5Cl)o4)cc3n2)cc1	?	/	.	/	.	.
CCCNC(=O)c1cc(C2CCCN(C(=O)c3ccc(OC)cc3)C2)on1 (stereo not drawn)	/	.	/	.	/	/
COc1ccc(C2Nc3ccccc3C(=O)N2CCc2ccccc2)cc1COc1ccc(NC(C)=O)cc1 (stereo not drawn)	/	/	/	/	/	.
CCc1ccc(NCc2cc3cc4c(cc3n(CC(=O)Nc3ccccc3OC)c2=O)OCCO4)cc1	?	/	.	/	.	?
Cc1ccc(C)c2[nH]c(=O)c(C(c3nnnn3Cc3ccco3)N3CCc4ccccc4C3)cc12 (stereo not drawn)	32µM	.	.	.	.	.
C/C(=N\NC(=S)Nc1ccc(F)cc1)C1CC1	?	.	.	/	.	28µM
Cc1ccc(-c2cn3c(n2)sc2cc(C(=O)NCCC4=CCCCC4)ccc23)c(C)c1	.	/	.	/	.	.
N#CC12C(N)=NC3(OCCO3)C1(C#N)C1=C(CCC1)NC2c1ccccc1 (stereo not drawn)	?	.	.	.	.	.
CC(=O)N[C@@H](CSC(=O)[C@]1([C@@H](O)C(C)C)NC(=O)[C@H](C)[C@@H]1O)C(=O)O	.[12.7 µM]	/	/	/	/	/
Cc1sc2nc(CC(=O)NN)[nH]c(=O)c2c1C	40µM	17µM	.	.	.	.
CCCc1ccc(C(=O)NNc2cc(Cl)ccc2Cl)cc1	?	.	.	.	.	.
CC(=Nc1ccc(C)cc1C)c1sc2ccccc2c1O	?	.	.	.	?	56µM
COc1cc(C(c2nnnn2C2CCCC2)N2CCc3ccccc3C2)ccc1O (stereo not drawn)	1.78µM	21.2µM	?	.	.	?
CCOCCCn1c(=S)[nH]c2cc(C(=O)N3CCN(C)CC3)ccc2c1=O	?	.	.	.	?	22µM
COc1ccc(NC(=O)CN2CCN(Cc3ccccc3Cl)S2(=O)=O)cc1Cl	.	/	.	/	.	.
COc1cc(C(=O)O)nc(OC)n1	?	?	.	.	71µM	2.8µM
COCCCn1c(SCC(=O)Nc2sc3c(c2C#N)CCCC3)nnc1-c1ccncc1	?	27µM	.	?	.	.
C[C@@H]1CN=C2N(CCNC(=O)CCC3CCCCC3)[C@H](Cc3ccc(O)cc3)CN21	.[12.7 µM]	?	.	?	.	50µM
CCn1c(C2CCN(Cc3ccccc3)CC2)n[nH]c1=S	.	.	.	.	.	3.5µM

Bioassay records as filed in PubChem.
